Consider 62 compounds from PubChem BioAssay AID1851 (National Center for Advancing Translational Sciences (NCATS), 2009).

Several values for one entry are separate records, joined by “and”; a condition that tells them apart may be missing. Equal entries are not always repeated. Screen size: about 16,000 compounds; about 4,000 (25%) were called active. Roughly 26% stayed inconclusive and do not appear here. These entries were drawn from the full list. Unmarked numbers belong to inactive results. The call rests on the fitted dose curve; in most records, active means well fitted curve in the direction sought with a large enough effect; inconclusive means small, poorly fitted or top-dose-only effect, or effect the other way; inactive means no such curve, though single readings can be large or run the other way.
On the % scale 0 is the no-effect control and ±100 the full control effect.

The target in the assay is Cytochrome P450 2C9 (Homo sapiens) (UniProt P11712). Description: Cytochrome panel assay with activity outcomes. To be noted: recombinant CYP, pro-luciferin dealkylation, luminescence, p450-cyp2c9; series mostly up to 57.1 µM.
Chain of Cytochrome P450 2C9 (Homo sapiens) (P11712 whole entry, looked up): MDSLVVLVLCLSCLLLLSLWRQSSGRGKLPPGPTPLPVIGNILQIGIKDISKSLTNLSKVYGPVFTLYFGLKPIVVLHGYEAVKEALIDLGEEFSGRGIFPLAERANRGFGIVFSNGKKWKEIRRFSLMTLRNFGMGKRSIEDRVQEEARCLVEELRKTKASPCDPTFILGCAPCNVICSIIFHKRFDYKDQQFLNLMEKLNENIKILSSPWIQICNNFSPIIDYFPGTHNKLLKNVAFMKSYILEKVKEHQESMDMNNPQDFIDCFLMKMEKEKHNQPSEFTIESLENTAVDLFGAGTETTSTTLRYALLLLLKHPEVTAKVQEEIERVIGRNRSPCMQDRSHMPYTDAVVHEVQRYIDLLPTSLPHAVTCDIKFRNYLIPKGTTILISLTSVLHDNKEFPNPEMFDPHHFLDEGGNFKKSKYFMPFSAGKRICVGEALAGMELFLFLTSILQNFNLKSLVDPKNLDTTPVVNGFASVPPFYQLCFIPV
Usually AC50 stands for the midpoint of the concentration-response curve, whichever way the signal moves. On to `NC(=O)c1cc[n+](CC2=C(C(=O)[O-])N3C(=O)[C@@H](NC(=O)Cc4cccs4)[C@@H]3SC2)cc1`, for which the AC50 entry was “inactive”.

`CCCNC(=O)OC[C@@H]1O[C@H](CCO/N=C\C[C@H]2C=C[C@H](OC(C)=O)[C@@H](COC(C)=O)O2)C=C[C@@H]1Oc1ccc(OC)cc1`: the activity, negative = inhibition is -11.7% [at 11.4 µM].

Regarding `Fc1cccc(NC(=S)NCCCN2CCOCC2)c1`, the AC50 entry was “inactive”.

For the compound `CCC(Sc1nc2cc3c(cc2c(=O)n1Cc1ccco1)OCO3)C(=O)Nc1ccccc1OC` (configuration not stated), the AC50 was 0.631 µM (active).

Take `COc1ccc(CCCC(=O)NC2CCCCC2)cc1`: the AC50 is 10 µM (active).

Regarding `O=S(=O)(c1ccccc1)N1CCCC1c1nc2ccccc2s1` (configuration not stated), the AC50 was 12.6 µM (active).

For the compound `CCOC(=O)c1cc2sc(C)cc2n1CCCN1C(=O)c2ccccc2C1=O`, the AC50 is 3.55 µM (active).

With `CCOC(=O)N1CCN(C(=O)CSCc2ccc(Cl)cc2)CC1`, the AC50 entry is “inactive”.

With `C[C@](N)(C(=O)O)c1ccc(-c2nn[nH]n2)cc1`, the AC50 entry is “inactive”.

Consider `COC(=O)c1cc(NS(=O)(=O)c2ccc(N3CCCCCC3)c([N+](=O)[O-])c2)cc(C(=O)OC)c1`, for which the AC50 was 2.24 µM (active).

In the case of `CCc1cccc2c(-c3ccccc3)c3c(nc12)OCC3`, the AC50 was 12.6 µM (active).

Consider `O=C1C2Sc3[nH]c(=O)sc3C(c3ccccc3)C2C(=O)N1c1ccc(Cl)cc1` (configuration not stated), for which the AC50 was 8.91 µM (active).

As to `O=C(c1ccc(Cl)cc1)N1CCN(C(=O)c2ccco2)CC1`, the AC50 result is “inactive”.

As to `O=C(c1ccncc1)N1CCC2(CC1)CCN(c1ncccn1)CC2`, the AC50 was 15.8 µM (active).

For the compound `CSc1nc(C)cc(Nc2ccc(O)c(CN3CCOCC3)c2)n1`, the activity, negative = inhibition was -8.69% [at 11.4 µM].

For the compound `COc1ccc(-c2nc3cnc(N4CCN(C)CC4)nc3n(Cc3ccc(F)cc3)c2=O)cc1`, the AC50 entry was “inactive”.

As to `C#C[C@@]1(O)CC[C@@H]2[C@@H]3CCC4=CC(=O)CC[C@@H]4[C@H]3CC[C@]21CC`, the activity, negative = inhibition was -23.8% [at 25.6 µM].

As for `COc1ccc(COC(=O)N/N=C2/C[C@@H](O)[C@@H](O)[C@@H]3[C@H]4C(=O)N(c5ccc(F)cc5F)C(=O)[C@@H]4CC[C@@H]23)cc1`, the activity, negative = inhibition is -15.8% [at 11.4 µM].

As for `Cc1ccnc(NS(=O)(=O)c2ccc(N=[N+]=[N-])cc2)n1`, the activity, negative = inhibition is -7.68% [at 11.4 µM].

Regarding `Cc1ccccc1C(=O)N1CCN(c2ccc([N+](=O)[O-])c(N3CCOCC3)c2)CC1`, the AC50 was 5.01 µM (active).

Regarding `Cc1cccc(NC(=S)N2CCC(N(C)CC3CCCO3)CC2)c1C` (configuration not stated), the AC50 result was “inactive”.

For `O=C(c1cc(C(F)(F)F)cc(C(F)(F)F)c1)N1CCC2(CC1)CN(Cc1ccncc1)C2`, the AC50 was 10 µM (active).

In the case of `CCOC(=O)c1c(C)oc2c1c(C=NC1CCS(=O)(=O)C1)c(O)c1ccccc12` (configuration not stated), the AC50 entry is “inactive”.

With `Cc1ccc(S(=O)(=O)N[C@H]2COC(=O)C/C=C\[C@@H](C)[C@H](NS(=O)(=O)c3ccc(C)cc3)COC(=O)C/C=C\[C@H]2C)cc1`, the activity, negative = inhibition is 0.307% [at 11.4 µM].

`Cn1cc(-c2nc3cnc(N4CCOCC4)nc3n(CCC#N)c2=O)c2ccccc21`: the AC50 result is “inactive”.

Take `CN(C)CCn1c(CO)nc2c1c(=O)n(C)c(=O)n2C`: the activity, negative = inhibition is 0.0092% [at 11.4 µM].

As to `Cc1nn(Cc2c(F)c(F)c(F)c(F)c2F)c(C)c1NC(=O)c1cccc(COc2ccc(Cl)cc2)c1`, the AC50 was 2.82 µM (active).

With `Cc1cnc(CNc2cc(-c3ccoc3)ncn2)cn1`, the activity, negative = inhibition is 10.6% [at 2.29 µM].

Turning to `O=C(O)c1c[nH]c2c(ccc3[nH]cc(C(=O)O)c(=O)c32)c1=O`, the activity, negative = inhibition is 12.3% [at 11.4 µM].

As to `CCCCCc1nc2c(C#N)c(-c3ccc(Cl)cc3)ccn2n1`, the AC50 is 3.55 µM (active).

As for `C=CCn1c(SCC(=O)N2CCc3ccccc3C2)nc2ccccc2c1=O`, the AC50 is 0.2 µM (active).

As to `COc1ccc(-n2c(=O)cnc3cnc(OC)nc32)cc1`, the AC50 result is “inactive”.

Take `COC(=O)c1sc2ccccc2c1-n1cccc1C(=O)C(=O)Nc1ccc(Cl)cc1`: the AC50 is 0.1 µM (active).

As for `O=C1CCC[C@@H](C(C(=O)OCc2ccccc2)C(=O)OCc2ccccc2)C1`, the AC50 was 3.16 µM (active).

Consider `Cn1c(=O)c2[nH]c(CSCc3ccccc3)nc2n(C)c1=O`, for which the activity, negative = inhibition was -13.3% [at 11.4 µM].

Turning to `CN1CCN(c2ncc3nc(-c4ccc(Cl)cc4)c(=O)n(CCC#N)c3n2)CC1`, the AC50 entry was “inactive”.

`CCc1ccc(C(=O)COC(=O)C(Cc2ccccc2)NC(=O)C2CCC(C)CC2)cc1` (configuration not stated): the AC50 result is “inactive”.

As for `c1ccc2c(NCCN3CCOCC3)nc(-c3ccoc3)nc2c1`, the activity, negative = inhibition was -0.137% [at 2.29 µM].

With `Cc1ccc(N=Nc2c(N)[nH]n3c(=O)c4c(nc23)CCCC4)cc1`, the AC50 is 10 µM (active).

In the case of `CCOc1ccc(/C=C/C2=Cc3c(sc(NC(=O)CSc4n[nH]c(N)n4)c3C#N)C(C)(C)C2)cc1`, the AC50 was 10 µM (active).

In the case of `CCN(CCO)Cc1csc2cccc(Br)c12`, the AC50 entry is “inactive”.

Regarding `O=S(=O)(c1cccc2cnccc12)N1CCNCC1`, the AC50 result was “inactive”.

Turning to `CCCCCCCCC(=O)NCc1cc(OC)c(O)cc1I`, the AC50 result is “inactive”.

For the compound `Clc1ccc2c(c1)C1=C(C(c3ccncc3)O2)C(c2ccc(Br)cc2)n2ncnc2N1` (configuration not stated), the AC50 was 1.41 µM (active).

With `CC(C)OC(=O)c1cc2c(ccn2C)n1CC(=O)N1CCC(Cc2ccccc2)CC1`, the AC50 was 14.1 µM (active).

With `CO[C@H]1COC(=O)C/C=C\[C@H](C)[C@@H](NS(=O)(=O)c2ccc(C)cc2)COC(=O)C/C=C\[C@@H]1C`, the activity, negative = inhibition was -17.2% [at 11.4 µM] and -4.44% [at 11.4 µM].

For `Fc1ccc(-c2ccnc3nc(N4CCOCC4)nn23)cc1`, the AC50 result was “inactive”.

In the case of `CCC(C)N1C(=O)S/C(=C/c2ccc(Sc3nc4ccccc4[nH]3)o2)C1=O` (configuration not stated), the AC50 was 1.26 µM (active).

In the case of `COC(=O)N1CCC[C@@]2(CCN(C(=O)Nc3ccccc3)C2)C1`, the AC50 result is “inactive”.

In the case of `Cc1cccc(NC(=S)c2nc3ccccc3s2)c1`, the AC50 result was “inactive”.

Turning to `CCC(=O)O[C@@H]1[C@H](C)O[C@H](O[C@H]2[C@@H](N(C)C)[C@H](O)[C@@H](O[C@@H]3[C@@H](CC=O)C[C@@H](C)[C@@H](O)/C=C\C=C/C[C@@H](C)OC(=O)C[C@@H](OC(=O)CC)[C@H]3OC)O[C@H]2C)C[C@]1(C)O`, the activity, negative = inhibition was 4.08% [at 25.6 µM].

For the compound `C=C[C@]1(C)C[C@H](OC(=O)CO)[C@]2(C)C3C(=O)CC[C@]3(CC[C@H]2C)[C@H](C)[C@H]1O` (some centres not stated), the activity, negative = inhibition was 4.64% [at 11.4 µM].

Regarding `CN(C)CCCN1c2ccccc2Sc2ccc3ccccc3c21`, the activity, negative = inhibition is -11.1% [at 11.4 µM].

Regarding `CCN(CC)S(=O)(=O)c1ccc(C(=O)NC2=C(C(=O)OC)SCC2)cc1`, the AC50 was 2 µM (active).

Regarding `Cc1cccc[n+]1CC(=O)Nc1ccc([N+](=O)[O-])cc1Cl`, the AC50 result is “inactive”.

`O=c1cc(N2CCC(Cc3ccccc3)CC2)[nH]c(=O)n1C1CCCCC1`: the AC50 was 12.6 µM (active).

As for `CCCc1nnc(SCC(=O)N2CCCCC2)n1CC1CCCO1` (configuration not stated), the AC50 entry was “inactive”.

For the compound `CCC1(C)Cc2c(sc3nnn(CC(=O)Nc4cccc5ccccc45)c(=O)c23)CO1` (configuration not stated), the AC50 is 7.94 µM (active).

Turning to `CN(C)CCCO[C@H]1[C@@H]2OC(C)(C)O[C@@H]2O[C@@H]1[C@H](O)CO`, the AC50 entry was “inactive”.

Turning to `Cc1ccc(CNC(=O)Cc2csc(Nc3nc(=S)[nH]c4ccccc34)n2)cc1`, the AC50 was 0.891 µM (active).

Turning to `Cc1ccc(S(=O)(=O)N[C@H]2COC(=O)CC=C[C@@H](C)[C@H]3C=C[C@H](O)[C@@H](COC(=O)CC=C[C@H]2C)O3)cc1`, the activity, negative = inhibition was -13.5% [at 11.4 µM] and 14.3% [at 11.4 µM].

For the compound `O=C1c2ccccc2CCC12N=NCC2c1ccc(Cl)cc1` (configuration not stated), the AC50 is 14.1 µM (active).
